# Results as given in paper PMC8384837, “Expanding the binding specificity for RNA recognition by a PUF domain”.
# Columns and labels:
# Assay in all cases: yeast three-hybrid, YBZ-1, SC-Leu-His + 0.5 mM 3-AT, 4 days
# Settings in all cases: tags: N-Gal4 AD-HA kept; label: inside an RPR1-promoter hybrid RNA with tandem MS2 sites; ssRNA
# [1] = target: PUM1 PUF domain R5-ERV (Homo sapiens, UniProt Q14671 828-1176, C1007E;Q1011V)
# Procedure, shortened: (§1)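 Repeat regions from input (SC-Leu) and selection (SC-Leu-His + 0.5 mM 3-AT) plates were PCR-amplified and Illumina-sequenced after four days of growth. The cells were strain YBZ-1 with a LexA–MS2 coat fusion and a HIS3 reporter, co-expressing Pumilio-1 PUF domain libraries and matching RNA elements from a centromeric plasmid. The interaction score is the log change in variant frequency from input to selection, taken in log2 with a pseudocount of 1 for absent variants.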
# [2] = target: PUM1 PUF domain R5-KFK (Homo sapiens, UniProt Q14671 828-1176, C1007K;R1008F;Q1011K)
# Procedure, shortened: as §1
# [3] = target: PUM1 PUF domain R5-DFY (Homo sapiens, UniProt Q14671 828-1176, C1007D;R1008F;Q1011Y)
# Procedure, shortened: as §1
# [4] = target: PUM1 PUF domain R5-RNT (Homo sapiens, UniProt Q14671 828-1176, C1007R;R1008N;Q1011T)
# Procedure, shortened: as §1
# [5] = target: PUM1 PUF domain R5-FHI (Homo sapiens, UniProt Q14671 828-1176, C1007F;R1008H;Q1011I)
# Sequence of PUM1 PUF domain R5-FHI (Q14671 828-1176 C1007F/R1008H/Q1011I): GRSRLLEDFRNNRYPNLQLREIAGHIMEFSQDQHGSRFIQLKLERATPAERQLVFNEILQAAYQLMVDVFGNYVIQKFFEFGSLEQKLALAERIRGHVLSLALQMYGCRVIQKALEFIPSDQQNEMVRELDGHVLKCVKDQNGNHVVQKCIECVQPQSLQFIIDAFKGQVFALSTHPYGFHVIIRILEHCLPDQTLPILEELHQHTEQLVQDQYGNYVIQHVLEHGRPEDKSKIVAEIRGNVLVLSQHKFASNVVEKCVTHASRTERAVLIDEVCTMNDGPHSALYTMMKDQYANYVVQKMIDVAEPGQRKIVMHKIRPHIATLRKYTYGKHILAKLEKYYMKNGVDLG
# Procedure, shortened: as §1
# [6] = target: PUM1 PUF domain R5-LQR (Homo sapiens, UniProt Q14671 828-1176, C1007L;R1008Q;Q1011R)
# Sequence of PUM1 PUF domain R5-LQR (Q14671 828-1176 C1007L/R1008Q/Q1011R): as the sequence (Q14671 828-1176 C1007F/R1008H/Q1011I) above, with F180L, H181Q, I184R counted along it
# Procedure, shortened: as §1
# [7] = target: PUM1 PUF domain R5-QKV (Homo sapiens, UniProt Q14671 828-1176, C1007Q;R1008K;Q1011V)
# Sequence of PUM1 PUF domain R5-QKV (Q14671 828-1176 C1007Q/R1008K/Q1011V): as the sequence (Q14671 828-1176 C1007F/R1008H/Q1011I) above, with F180Q, H181K, I184V counted along it
# Procedure, shortened: as §1
# [8] = target: PUM1 PUF domain R8-RRQ (Homo sapiens, UniProt Q14671 828-1176, N1122R;Y1123R)
# Procedure, shortened: as §1
# [9] = target: PUM1 PUF domain R8-KRG (Homo sapiens, UniProt Q14671 828-1176, N1122K;Y1123R;Q1126G)
# Procedure, shortened: as §1
# [10] = target: PUM1 PUF domain R2-QWR (Homo sapiens, UniProt Q14671 828-1176, N899Q;Y900W;Q903R)
# Sequence of PUM1 PUF domain R2-QWR (Q14671 828-1176 N899Q/Y900W/Q903R): as the sequence (Q14671 828-1176 C1007F/R1008H/Q1011I) above, with N72Q, Y73W, Q76R, F180C, H181R, I184Q counted along it
# Procedure, shortened: as §1
# [11] = target: PUM1 PUF domain R1-RAT (Homo sapiens, UniProt Q14671 828-1176, S863R;R864A;Q867T)
# Procedure, shortened: as §1
# [12] = target: PUM1 PUF domain R1-NLR (Homo sapiens, UniProt Q14671 828-1176, S863N;R864L;Q867R)
# Procedure, shortened: as §1
# [13] = target: PUM1 PUF domain R4-GPG (Homo sapiens, UniProt Q14671 828-1176, N971G;H972P;Q975G)
# Procedure, shortened: as §1
# [14] = target: PUM1 PUF domain R4-SYP (Homo sapiens, UniProt Q14671 828-1176, N971S;H972Y;Q975P)
# Sequence of PUM1 PUF domain R4-SYP (Q14671 828-1176 N971S/H972Y/Q975P): as the sequence (Q14671 828-1176 C1007F/R1008H/Q1011I) above, with N144S, H145Y, Q148P, F180C, H181R, I184Q counted along it
# Procedure, shortened: as §1
# [15] = target: PUM1 PUF domain R2-RTQ (Homo sapiens, UniProt Q14671 828-1176, N899R;Y900T)
# Sequence of PUM1 PUF domain R2-RTQ (Q14671 828-1176 N899R/Y900T): as the sequence (Q14671 828-1176 C1007F/R1008H/Q1011I) above, with N72R, Y73T, F180C, H181R, I184Q counted along it
# Procedure, shortened: as §1
# [16] = target: T1, PUM1 PUF domain R6-TFG (Homo sapiens, UniProt Q14671 828-1176, N1043T;Y1044F;Q1047G)
# T1 sequence: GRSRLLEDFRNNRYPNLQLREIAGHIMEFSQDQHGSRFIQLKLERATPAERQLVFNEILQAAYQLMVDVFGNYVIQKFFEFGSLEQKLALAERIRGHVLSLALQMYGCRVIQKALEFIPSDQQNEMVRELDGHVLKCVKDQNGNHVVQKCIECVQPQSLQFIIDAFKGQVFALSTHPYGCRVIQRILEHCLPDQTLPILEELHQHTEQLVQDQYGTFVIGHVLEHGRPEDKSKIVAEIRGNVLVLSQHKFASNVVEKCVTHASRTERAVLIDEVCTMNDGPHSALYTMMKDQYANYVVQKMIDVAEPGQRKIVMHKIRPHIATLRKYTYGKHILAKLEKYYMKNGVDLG
# Procedure, shortened: as §1
# [17] = target: PUM1 PUF domain R3-GRY (Homo sapiens, UniProt Q14671 828-1176, C935G;Q939Y)
# Procedure, shortened: as §1
# [18] = target: PUM1 PUF domain R4-PRC (Homo sapiens, UniProt Q14671 828-1176, N971P;H972R;Q975C)
# Sequence of PUM1 PUF domain R4-PRC (Q14671 828-1176 N971P/H972R/Q975C): as the sequence (Q14671 828-1176 C1007F/R1008H/Q1011I) above, with N144P, H145R, Q148C, F180C, H181R, I184Q counted along it
# Procedure, shortened: as §1
# [19] = target: PUM1 PUF domain R3-NAL (Homo sapiens, UniProt Q14671 828-1176, C935N;R936A;Q939L)
# Sequence of PUM1 PUF domain R3-NAL (Q14671 828-1176 C935N/R936A/Q939L): as the sequence (Q14671 828-1176 C1007F/R1008H/Q1011I) above, with C108N, R109A, Q112L, F180C, H181R, I184Q counted along it
# Procedure, shortened: as §1
# [20] = target: PUM1 PUF domain R3-RCG (Homo sapiens, UniProt Q14671 828-1176, C935R;R936C;Q939G)
# Sequence of PUM1 PUF domain R3-RCG (Q14671 828-1176 C935R/R936C/Q939G): as the sequence (Q14671 828-1176 C1007F/R1008H/Q1011I) above, with C108R, R109C, Q112G, F180C, H181R, I184Q counted along it
# Procedure, shortened: as §1
# Sequence of PUM1 PUF domain R5-ERV (Q14671 828-1176 C1007E/Q1011V): as the sequence (Q14671 828-1176 C1007F/R1008H/Q1011I) above, with F180E, H181R, I184V counted along it
sequence,measurement,setting,value
GGCUAGAACUAGUGGAUCCCCCGGCGCCCGGCGGCUCGAGCCCGGGUAAGUGUGAAUAGUCUGCAUGCCGCCGGGCGCCAUGCCUGCAGGUCGACUCUAGAAAACAUG,binding signal,[1],3.34 log2 enrichment (interaction score)
GGCUAGAACUAGUGGAUCCCCCGGCGCCCGGCGGCUCGAGCCCGGGUAAGUGUUAAUAGUCUGCAUGCCGCCGGGCGCCAUGCCUGCAGGUCGACUCUAGAAAACAUG,binding signal,[2],5.11 log2 enrichment (interaction score)
same,binding signal,[3],4.07 log2 enrichment (interaction score)
same,binding signal,[4],3.11 log2 enrichment (interaction score)
same,binding signal,[5],2.85 log2 enrichment (interaction score)
same,binding signal,[6],2.83 log2 enrichment (interaction score)
same,binding signal,[7],2.71 log2 enrichment (interaction score)
GGCUAGAACUAGUGGAUCCCCCGGCGCCCGGCGGCUCGAGCCCGGGUAAGCGUAAAUAGUCUGCAUGCCGCCGGGCGCCAUGCCUGCAGGUCGACUCUAGAAAACAUG,binding signal,[8],2.97 log2 enrichment (interaction score)
same,binding signal,[9],4.19 log2 enrichment (interaction score)
GGCUAGAACUAGUGGAUCCCCCGGCGCCCGGCGGCUCGAGCCCGGGUAAGUGUAAACAGUCUGCAUGCCGCCGGGCGCCAUGCCUGCAGGUCGACUCUAGAAAACAUG,binding signal,[10],4.86 log2 enrichment (interaction score)
GGCUAGAACUAGUGGAUCCCCCGGCGCCCGGCGGCUCGAGCCCGGGUAAGUGUAAAUUGUCUGCAUGCCGCCGGGCGCCAUGCCUGCAGGUCGACUCUAGAAAACAUG,binding signal,[11],3.04 log2 enrichment (interaction score)
same,binding signal,[12],3.68 log2 enrichment (interaction score)
GGCUAGAACUAGUGGAUCCCCCGGCGCCCGGCGGCUCGAGCCCGGGUAAGUGUCAAUAGUCUGCAUGCCGCCGGGCGCCAUGCCUGCAGGUCGACUCUAGAAAACAUG,binding signal,[4],2.85 log2 enrichment (interaction score)
same,binding signal,[6],3.47 log2 enrichment (interaction score)
same,binding signal,[1],2.93 log2 enrichment (interaction score)
GGCUAGAACUAGUGGAUCCCCCGGCGCCCGGCGGCUCGAGCCCGGGUAAGUGUAUAUAGUCUGCAUGCCGCCGGGCGCCAUGCCUGCAGGUCGACUCUAGAAAACAUG,binding signal,[13],2.98 log2 enrichment (interaction score)
same,binding signal,[14],6.95 log2 enrichment (interaction score)
GGCUAGAACUAGUGGAUCCCCCGGCGCCCGGCGGCUCGAGCCCGGGUAAGUGUAAAAAGUCUGCAUGCCGCCGGGCGCCAUGCCUGCAGGUCGACUCUAGAAAACAUG,binding signal,[15],2.44 log2 enrichment (interaction score)
GGCUAGAACUAGUGGAUCCCCCGGCGCCCGGCGGCUCGAGCCCGGGUAAGUGUAAAUGGUCUGCAUGCCGCCGGGCGCCAUGCCUGCAGGUCGACUCUAGAAAACAUG,binding signal,[11],2.45 log2 enrichment (interaction score)
GGCUAGAACUAGUGGAUCCCCCGGCGCCCGGCGGCUCGAGCCCGGGUAAGUGUAAAUCGUCUGCAUGCCGCCGGGCGCCAUGCCUGCAGGUCGACUCUAGAAAACAUG,binding signal,[11],4.37 log2 enrichment (interaction score)
GGCUAGAACUAGUGGAUCCCCCGGCGCCCGGCGGCUCGAGCCCGGGUAAGUGUAAAUAGUCUGCAUGCCGCCGGGCGCCAUGCCUGCAGGUCGACUCUAGAAAACAUG,binding signal,[16],5.01 log2 enrichment (interaction score)
same,binding signal,[8],1.1 log2 enrichment (interaction score)
same,binding signal,[13],5.02 log2 enrichment (interaction score)
same,binding signal,[3],2.71 log2 enrichment (interaction score)
same,binding signal,[4],2.05 log2 enrichment (interaction score)
same,binding signal,[9],1.8 log2 enrichment (interaction score)
same,binding signal,[17],4.27 log2 enrichment (interaction score)
same,binding signal,[18],2.48 log2 enrichment (interaction score)
same,binding signal,[6],1.81 log2 enrichment (interaction score)
same,binding signal,[1],5.11 log2 enrichment (interaction score)
same,binding signal,[19],3.24 log2 enrichment (interaction score)
same,binding signal,[20],0.63 log2 enrichment (interaction score)
GGCUAGAACUAGUGGAUCCCCCGGCGCCCGGCGGCUCGAGCCCGGGUAAGUGUAAGUAGUCUGCAUGCCGCCGGGCGCCAUGCCUGCAGGUCGACUCUAGAAAACAUG,binding signal,[20],2.96 log2 enrichment (interaction score)
GGCUAGAACUAGUGGAUCCCCCGGCGCCCGGCGGCUCGAGCCCGGGUAAGUGUACAUAGUCUGCAUGCCGCCGGGCGCCAUGCCUGCAGGUCGACUCUAGAAAACAUG,binding signal,[13],2.28 log2 enrichment (interaction score)
same,binding signal,[14],6.78 log2 enrichment (interaction score)
GGCUAGAACUAGUGGAUCCCCCGGCGCCCGGCGGCUCGAGCCCGGGUAAGUGUAAUUAGUCUGCAUGCCGCCGGGCGCCAUGCCUGCAGGUCGACUCUAGAAAACAUG,binding signal,[20],3.58 log2 enrichment (interaction score)
